HTT aggregate: reduces HttQ103-GFP aggregates in PC12 cells. PC12 HttQ103-GFP aggregates, Acumen cytometry, 40 h. Potency, µM (top dose mostly 46.1 µM), for the others: at the highest dose activity change, negative = inhibition, actives largely listed as inhibitors. 220,000 compounds, 1.1% hits. AID 1688; also: % is scaled to controls: 0 for no effect and ±100 for the full control effect; nearly all actives have a fitted effect of over 60% in size
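Multiplexed with ATP-based cell death, this channel scores GFP aggregates in PC12 cells expressing inducible HTTex1-Q103-GFP. Induction used 100 nM tebufenozide; compounds were tested in concentration series.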
HTT cytoprotect: cytoprotection in Huntington HTT-Q103 PC12 cell model; PC12 HTT-Q103 induced, cytoprotection, ATP luminescence, 40 h; Potency, µM (top dose mostly 56.4 µM), without a hit: cytoprotection (ATP increase), actives largely listed as activators; 230,000 compounds, 0.14% hits; AID 1471; also: % of control where 0% means no effect; nearly all actives have a fitted effect of over 45% in size
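Stable PC12 Q103-GFP cells in serum-supplemented, phenol red-free DMEM; induction by tebufenozide at 100 nM final; compound dose series; cell viability quantified luminescently from ATP.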
Tau fibril FP: tau fibrillization inhibition (FP); P10636; K18 P301L tau heparin fibrillization, Alexa594 FP, 6 h; Potency, µM (highest dose often 57.7 µM), without a hit: at the top dose activity, negative = inhibition, hits mostly inhibitors; 280,000 compounds, 0.39% hits; AID 1468; also: % is scaled to controls: 0 for no effect and ±100 for the full control effect; nearly all actives have a fitted effect of over 55% in size
Target sequence (P10636 561-689 P618L limits assumed): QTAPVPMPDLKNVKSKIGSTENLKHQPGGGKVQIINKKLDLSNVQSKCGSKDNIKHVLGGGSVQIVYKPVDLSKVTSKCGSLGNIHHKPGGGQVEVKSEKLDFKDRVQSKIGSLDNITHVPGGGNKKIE
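Quantitative HTS format: compounds meet 15 uM recombinant K18 P301L tau and Alexa 594-tau tracer in 100 mM sodium acetate pH 7; 20 uM heparin triggers fibrillization at 37 C over 6 hr; FP gives the signal.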
Tau ThT inhib: inhibitors of human tau fibril formation, thioflavin T binding | P10636 | recombinant tau K18 P301L, heparin-induced fibrillization, ThT fluorescence | Potency, µM (series often up to 57.4 µM), without a hit: top-dose activity, negative = inhibition, hits mostly inhibitors | 270,000 compounds, 2.1% hits | AID 1460; also: % is scaled to controls: 0 for no effect and ±100 for the full control effect; nearly all actives have a fitted effect of over 55% in size
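Using a mix of unlabeled (15 uM) and Alexa 594-labeled (0.24 uM) tau K18 P301L, heparin-triggered fibrillization over 6 hr at 37 C was scored by ThT fluorescence.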
Tau fluor cs: counter-screen for tau fibril formation inhibitors | tau K18 P301L Alexa594 fluorescence, heparin fibrillization | Potency, µM (series often up to 57.7 µM), for inactives: at the top dose activity change, negative = decrease | 280,000 compounds, 0.93% hits | AID 1463; also: % is scaled to controls: 0 for no effect and ±100 for the full control effect; nearly all actives have a fitted effect of over 55% in size
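Human tau K18 P301L (15 uM unlabeled, 0.24 uM Alexa 594-labeled) in 100 mM sodium acetate pH 7 with 20 uM heparin, 6 hr at 37 C. ThT 30 uM added, 1 hr ambient; Alexa 594 FP and total fluorescence read at 555/632 nm.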
An asterisk follows results filed as active; ? = inconclusive; . = no result given; [ ] = another dose, or the depositor's remark. Hits are enriched below; roughly 3.7% of the tested compounds scored in any of these assays. Calls follow the shape of the dose curve; as a rule, active = well fitted curve in the direction sought with a large enough effect; inconclusive = small, poorly fitted or top-dose-only effect, or another doubt; inactive = no such curve, though single readings can be large; an effect the other way counts as inactive or inconclusive. Potency is read from the fitted curve at half-maximal effect.

SMILES	HTT aggregate	HTT cytoprotect	Tau fibril FP	Tau ThT inhib	Tau fluor cs
Cc1ccc2c(c1)C(=O)N(CCCCO)C2=O	12%	-5%[10 µM]	-8%	1%	2%
CC(=O)Nc1ccc(SCC(=O)c2c(N)n(Cc3ccccc3)c(=O)n(C)c2=O)cc1	1%[9.22 µM]	8%[10 µM]	-7%	-18%	-19%
Fc1ccc(N=c2ssnc2Cl)c(F)c1	?	12%[10 µM]	?	14µM*	-15%
CCc1ccc(S(=O)(=O)NCCc2csc3nc(-c4ccccc4)nn23)s1	.	.	-11%	-16%	?
CCOC(=O)c1nnc(-c2ccc(C)cc2)nc1Sc1ccccc1Cl	16%	-10%	-7%	?	-13%
CCOc1ccc(C2C(C(=O)C3CC3)N3C=C(C#N)C=CC3C2(C#N)C#N)cc1 (stereo not given)	?	-29%	?	16µM*	-24%
CCOC(=O)c1cnc(-n2nc(C)cc2C)nc1NCCc1ccccc1	13µM*	-70%	-3%	-15%	1%
Cc1ccc2nc(-c3ccc(NS(=O)(=O)c4ccc(F)c(F)c4)cc3)sc2c1	2.8µM*	11%[10 µM]	?	?	10µM*[quencher]
CC(=O)Nc1ccc(-c2csc(Nc3ccc(Cl)cn3)n2)cc1	-4%	-49%	-3%	?	?
O=C(C[n+]1ccc(C(=O)N/N=C/c2ccc(Br)cc2)cc1)c1ccccc1	4%	-7%	-9%	13µM*	?
COC(=O)CCCC(=O)O	.	-6%[10 µM]	.	.	.
Cc1ccc(C)c(C(=O)CSc2nc3cc(C(=O)NC4CCCC4)ccc3c(=O)n2CC2CCCO2)c1 (stereo not given)	.	.	2%	0%	-1%
COc1ccc(-c2nn(C)c3sc(C(=O)Nc4cc(OC)c(OC)c(OC)c4)cc23)cc1OC	.	.	?	?	2.5µM*[quencher]
CC(=O)c1c(C)[nH]c(C(=O)COc2cc(C)cc(C)c2)c1C	-17%	8%	-7%	-15%	-10%
CCOC(=O)c1cnc2c(N=Nc3ccccc3)c(N)nn2c1N	14%	-88%	0%	2.5µM*	-11%
O=C(NCCSc1c[nH]c2ccccc12)c1ccc(Br)o1	-6%	29%[10 µM]	12%	?	?
CCCSc1cc(NCCOC(C)=O)c([N+](=O)[O-])c2nonc12	1%	9%[10 µM]	-6%	?	?
C=CCOc1ccc(CNc2ccc3[nH]c(=O)[nH]c3c2)cc1OCC	-17%[9.22 µM]	-12%[10 µM]	13%	0%	7%
Cc1ccc(NC(=O)c2cc(S(=O)(=O)N3CCc4ccccc43)cn2C)c(Cl)c1	.	.	4%	?	?
CC(C)CN(C[C@@H](O)[C@H](Cc1ccccc1)NC(=O)O[C@H]1CO[C@H]2OCC[C@H]21)S(=O)(=O)c1ccc(N)cc1	8%	-14%	.	.	.
O=C(NNc1nc2cc3c(cc2s1)OCCO3)c1ccc(F)cc1	-26%	.	-2%	?	-7%
O=C(CSc1ncn[nH]1)Nc1nc(-c2ccccc2)ns1	22µM*	3%[0.074 µM]	0%	12%	7%
CC(=O)c1ccc(NC(=O)CN2C(=O)/C(=C/C(C)=C/c3ccccc3)SC2=S)cc1	?	-3%[10 µM]	?	?	?
CC(C)(C)c1cnnn1-c1ccc(/C=N/Nc2ccc([N+](=O)[O-])cc2)cc1	?	11%[10 µM]	?	?	?
Nc1nccc(Nc2ccc(S(N)(=O)=O)cc2)n1	.	-8%[10 µM]	.	.	.
SMILES	HTT aggregate	HTT cytoprotect	Tau fibril FP	Tau ThT inhib	Tau fluor cs
COc1cc([N+](=O)[O-])ccc1-c1ccc(/C=N/NC(=O)c2ccccc2O)o1	-2%[9.22 µM]	6%[10 µM]	4%	1.6µM*	?
CCOC(=O)c1ccc(NC(=S)N2CCSC2c2ccc(Cl)cc2)cc1 (stereo not given)	4%	8%[10 µM]	?	-10%	?
CCOC(=O)C1(Cc2cccc(OC)c2)CCN(C2CCOCC2)CC1	11%[9.22 µM]	-32%[10 µM]	-18%	13µM*	-82%
CCOC(=O)c1ccc(Oc2cn[nH]c2-c2ccc(O)cc2O)cc1	5%[9.22 µM]	8%[10 µM]	?	?	13µM*[quencher]
CC1(C)CC(=O)C2=C(C1)Oc1ncn(Cc3ccco3)c(=N)c1C2c1ccccc1 (stereo not given)	-8%	1%	2%	-13%	-2%
O=C(NNC(=S)Nc1ccc(F)cc1)c1cccc([N+](=O)[O-])c1	2%[9.22 µM]	14%[10 µM]	5%	?	-18%
COc1ccc(CN2C(=O)N(c3ccc(F)cc3)C(=O)C2CC(=O)Nc2cc(OC)cc(OC)c2)cc1 (stereo not given)	.	.	-5%	-9%	-25%
C[C@@H]1C(SC2Cn3cnc[n+]3C2)=C(C(=O)[O-])N2C(=O)[C@H]([C@@H](C)O)[C@@H]12 (stereo not given in full)	-13%	28%	.	.	.
CCN(c1ccccc1)S(=O)(=O)c1nnc(NC(=O)COc2ccccc2F)s1	.	.	?	4.5µM*	-21%
O=C(NNC(=S)NC1CCCCC1)c1sc2ccccc2c1Cl	5%	-1%[10 µM]	?	?	?
COc1ccc(-c2ccc3c(N)c(C(=O)c4cccc(OC)c4)sc3n2)cc1	20%	-98%	8%	?	?
CC(C)c1cc(NC(=O)c2ccccc2)cc(C(C)C)c1O	11µM*	-150%	1%	0%	-16%
C[N+](C)(C)[C@H](Cc1c[nH]c(=S)[nH]1)C(=O)O	.	-10%[10 µM]	.	.	.
Cc1nn(-c2ccccc2)c(N)c1Sc1cccc([N+](=O)[O-])c1	-16%	18%[10 µM]	7%	-12%	-20%
CC(=O)Sc1nc(-c2ccccc2)[nH]c1S(=O)(=O)c1ccc(C)cc1	?	-12%	40µM*	28µM*	-30%
COc1ccc2cc(C(c3nnnn3C3CCCC3)N3CCc4ccccc4C3)c(=O)[nH]c2c1 (stereo not given)	5%	-3%	?	28µM*	-20%
CN1CCN(C2=C(Cl)C(=O)N(c3ccc(Cl)cc3)C2=O)CC1	5%	-1%[10 µM]	?	25µM*	?
CCCCCCCCCCCCC/C=C\[C@H](O)[C@H](N)CO	.	-16%[1.9 µM]	.	.	.
CCN1CCN(c2cc(C)c3cc(NC(=O)c4cc(OC)cc(OC)c4)ccc3n2)CC1	-1%[9.22 µM]	-3%[10 µM]	10%	?	16µM*[quencher]
CCN(CC)c1ncnc2ccc(Br)cc12	13µM*	15%	-2%	-12%	-8%
CCOC(=O)N1CCC(N2CCCC(CO)(Cc3cccc(OC)c3)C2)CC1 (stereo not given)	0.0006µM*	.	-1%	0%	9%
COc1ccc(Cn2c(CO)cnc2SCc2ccc(F)cc2)cc1	.	.	-5%	-5%	-5%
Cc1nn(-c2ccc(S(=O)(=O)O)cc2)c(O)c1N=Nc1ccc(-c2ccc(N=Nc3ccc4c(S(=O)(=O)O)cc(S(=O)(=O)O)c(N)c4c3O)c(O)c2)cc1O.[Cu].[Cu]	.	-7%[10 µM]	.	.	.
O=C1c2ccccc2C(=O)c2c1ccc(C(=O)N1CCCCC1)c2NCCO	1%	14%	-2%	-15%	-12%

Assay outcomes (PubChem)
